Bioassay records from PubChem.
MITF TRPM1 HTS = MITF TRPM1 promoter activation in melanoma cells; SK-MEL-5 TRPM1-promoter luciferase, 24 h; % of positive control, neutral wells = 0; activation, % at 12.5 µM; actives 0.75% (n = 300,000);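 active = mean activation of at least 80% with every replicate also reaching 80%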
esBAF inh = blocks esBAF chromatin remodeling in mouse ES cells; reporter increase, % at 12.5 µM; actives 2% (n = 350,000); AID 602393; Bmi1-luciferase knock-in reporter, 24 h; 100% = twice the neutral-well signal; in the data active = activation above about 40%;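 note: a rise in the Bmi1 reporter signal indicates esBAF inhibition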
AHR act = human AHR activation; P35869; AHR-responsive luciferase reporter cells, luminescence; activation, % at 5 µM; actives 2.5% (n = 320,000); in the data active = activation above about 47%
Target sequence (P35869 whole entry, looked up): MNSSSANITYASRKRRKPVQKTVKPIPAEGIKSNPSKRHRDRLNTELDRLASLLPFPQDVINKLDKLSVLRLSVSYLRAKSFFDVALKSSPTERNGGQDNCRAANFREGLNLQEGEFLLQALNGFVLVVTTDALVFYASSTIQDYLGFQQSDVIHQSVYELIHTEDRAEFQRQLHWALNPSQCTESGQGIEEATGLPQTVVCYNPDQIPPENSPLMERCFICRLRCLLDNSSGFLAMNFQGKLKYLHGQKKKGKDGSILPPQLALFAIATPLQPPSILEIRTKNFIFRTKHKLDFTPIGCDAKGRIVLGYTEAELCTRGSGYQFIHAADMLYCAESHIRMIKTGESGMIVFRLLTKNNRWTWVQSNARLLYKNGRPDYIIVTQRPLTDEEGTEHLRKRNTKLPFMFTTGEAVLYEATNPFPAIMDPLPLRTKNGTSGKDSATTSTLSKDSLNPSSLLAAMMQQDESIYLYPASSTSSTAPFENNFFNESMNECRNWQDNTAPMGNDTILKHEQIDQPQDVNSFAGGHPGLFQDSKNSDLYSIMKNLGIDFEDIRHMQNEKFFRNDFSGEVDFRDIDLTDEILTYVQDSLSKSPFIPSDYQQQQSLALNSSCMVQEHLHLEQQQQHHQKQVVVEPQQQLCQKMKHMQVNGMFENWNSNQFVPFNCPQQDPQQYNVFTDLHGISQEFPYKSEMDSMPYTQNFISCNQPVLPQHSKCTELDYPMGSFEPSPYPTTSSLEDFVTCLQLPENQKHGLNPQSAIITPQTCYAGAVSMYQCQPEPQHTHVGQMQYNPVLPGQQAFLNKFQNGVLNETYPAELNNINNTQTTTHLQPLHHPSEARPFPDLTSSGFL
Wnt bcat act = activators of Wnt/beta-catenin signaling. Wnt/beta-catenin reporter cell assay, activator, plate reader. activation, % at 9.35 µM. actives 1.2% (n = 300,000). AID 743398; in the data active = activation above about 30%, passing the limit was not always enough
GAA850 FXN act = increases GAA850 frataxin promoter reporter activity; actives 0.56% (n = 360,000); HEK293 lucGAA850 FXN promoter luciferase reporter, 24 h; percent of 10 µM SAHA response; AID 540364; activation, % at 6 µM;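 active = activation above the average of all compounds screened plus 3 SD, cutoff fixed separately per campaign, cut at about 7.5% in these data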
Numbers stand for hits; - = inactive; ? = inconclusive; . = no result shown. In the library only some 4.2% were active in any assay of this set; here they are far more common.

SMILES	MITF TRPM1 HTS	esBAF inh	AHR act	Wnt bcat act	GAA850 FXN act
O=C(Nc1ccc2c(c1)[C@H]1C[C@@H](CC(=O)N3CCCCC3)O[C@H](CO)[C@H]1O2)NC1CCCC1	.	-	.	.	.
O=C(Nc1ccccc1N1CCCCC1)c1ccc(F)cc1	-	-	-	.	-
C[C@H](CO)N1C[C@H](C)[C@H](CN(C)S(=O)(=O)c2cn(C)cn2)OCCCC[C@H](C)Oc2ccc(NC(=O)Nc3ccc4c(c3)OCO4)cc2C1=O	.	-	.	.	.
Cn1c(SCC(=O)NCc2ccc(F)cc2)ncc(C(=O)Nc2ccccc2)c1=O	-	-	-	-	-
CCn1c2ccccc2c2cc(NC(=O)COC(=O)c3ccc(O)cc3)ccc21	-	-	-	-	-
Cc1cccc(C)c1OCC(O)Cn1nnc2ccccc21 (stereo not drawn)	-	-	-	.	-
COc1ccc(CN=C2NN=C(c3ccc(Cl)cc3)CS2)cc1	-	.	-	-	-
O=C(N/N=C/c1cccs1)c1ccc2ccccc2c1	-	76.6	-	-	-
Cc1cc(Cl)c2oc(C(=O)NCCC3CCCCO3)c(C)c2c1 (stereo not drawn)	95	?	-	-	-
Cc1ccc(C(=O)Nc2cc(Cl)ccc2-n2cncn2)o1	-	.	58	-	-
CCCc1ccc2oc(C(=O)N3CCC[C@H]3CO)c(C)c2c1	-	57	-	-	-
COc1ccc(OCC(=O)Nc2cccc(-c3nc4ccccc4o3)c2)cc1	.	51	-	.	-
COCCNC(=O)c1cc2c3ccccc3n(C)c2s1	-	.	49.0	-	-
COc1ccc(-c2cnc3c(c2)C(=O)N([C@@H](C)CO)C[C@@H](C)[C@@H](CN(C)C(=O)C2CCCCC2)O3)cc1	.	-	.	.	.
COc1cc2c(cc1OC)/C(=C/c1ccc(Cl)cc1)C(=O)OC2	-	-	58.9	-	-
C[C@H](CO)N1C[C@H](C)[C@@H](CN(C)C(=O)c2ccncc2)OCCCC[C@H](C)Oc2ccc(NC(=O)NC3CCCCC3)cc2C1=O	.	-	.	.	.
CCC(C)Sc1nc2c(cnn2-c2ccc(C)cc2)c(=O)[nH]1 (stereo not drawn)	-	-	-	-	-
CCCNC(=O)C[C@@H]1CC[C@@H]2[C@@H](COc3ccc(NC(=O)Nc4ccccc4F)cc3C(=O)N2C)O1	.	-	.	.	.
COc1cccc(-c2nc(-c3ccccn3)no2)c1	.	.	64	-	.
OC[C@H]1O[C@@H](c2nc(-c3nc(-c4ccc(F)cc4)no3)cs2)[C@H](O)[C@@H]1O	.	-	.	61	-
COc1ccc(CNC(=O)Cn2ncn3cccc3c2=O)cc1	.	.	71	-	.
C[C@@H]1CN([C@H](C)CO)C(=O)c2cc(NS(=O)(=O)c3ccccc3)ccc2O[C@@H](C)CCCCO[C@@H]1CN(C)Cc1ccncc1	.	-	.	.	.
CC(=O)c1ccc(OCc2cc(C(=O)NCCn3nc(C)cc3C)no2)cc1	-	44	-	-	-
CC(=O)Nc1ccc(S(=O)(=O)NNC(=O)c2cc3c4ccccc4n(C)c3s2)cc1	-	-	75.5	.	-
O=C(C[C@H]1C=C[C@@H](NC(=O)Nc2ccc3c(c2)OCO3)[C@H](CO)O1)NCCCN1CCOCC1	.	-	.	.	.
SMILES	MITF TRPM1 HTS	esBAF inh	AHR act	Wnt bcat act	GAA850 FXN act
CCn1c(CNc2ccc(Cl)cc2)nnc1SCc1ccc(C)cc1	-	-	50.5	-	-
COc1ccccc1/C=C(/CC(=O)NCc1ccc2c(c1)OCO2)c1nc2ccccc2s1	-	.	81	-	-
Cc1ccc(S(=O)(=O)Nc2ccc3c(c2)C(=O)N([C@@H](C)CO)C[C@@H](C)[C@H](CN(C)CC2CCCCC2)O3)cc1	.	-	.	.	.
O/C(=C\c1nc2ccccc2[nH]1)c1cccs1	-	42	-	39	-
CCNCCNC(=O)c1c(O)c2cccc3c2n(c1=O)CCC3	-	-	60	.	-
CCn1c(=O)cc(OCC(=O)Nc2ccccc2C#N)c2ccccc21	.	-	72.5	-	-
Cc1cc(C(=O)C(C)Sc2cccc[n+]2[O-])c(C)n1-c1ccc(Cl)cc1 (stereo not drawn)	-	62	-	-	-
COc1cc(/C=N/Nc2ccc(C(=O)O)cc2)cc(OC)c1OC	?	56	-	-	-
Cc1cc(C)cc(-n2c(C)cc(C(=O)CSc3nnnn3C)c2C)c1	-	-	-	.	-
O=C(Nc1ccn(-c2ccccc2)n1)c1ccccc1Br	-	69	-	?	-
COc1ccccc1-c1ccc2n(c1=O)C[C@H]1[C@H](CO)[C@@H](C(=O)N(C)C)N(CC3CCOCC3)[C@@H]21	.	-	.	.	.
Cc1cccnc1NC(=O)Nc1ccc(F)cc1	-	51.2	-	-	-
C[C@@H]1CN([C@@H](C)CO)S(=O)(=O)c2ccc(C3=CCCCC3)cc2O[C@@H]1CN(C)Cc1ccncc1	.	-	.	.	.
C[C@@H]1CCCCO[C@H](CN(C)C)[C@@H](C)CN([C@@H](C)CO)C(=O)c2cc(NS(=O)(=O)c3ccccc3)ccc2O1	.	-	.	.	.
O=C(Nc1cccc(F)c1)N[C@H]1CC[C@H](CCNS(=O)(=O)c2cccc(Cl)c2)O[C@H]1CO	.	-	.	.	.
CO[C@H](CN(C)C(=O)c1ccc2c(c1)OCO2)[C@H](C)CN([C@@H](C)CO)S(=O)(=O)c1ccc(F)cc1	.	-	.	.	.
Cc1ccc(C(=O)NCCCNC(=O)c2ccco2)cc1	-	-	-	-	-
C[C@H]1CN([C@@H](C)CO)C(=O)Cc2cc(NS(=O)(=O)c3ccc(F)cc3)ccc2O[C@H]1CN(C)S(=O)(=O)c1ccc(Cl)cc1	.	-	.	.	.
O=C(C[C@H]1C[C@H]2c3cc(NC(=O)C4CCC4)ccc3O[C@H]2[C@@H](CO)O1)NCc1cccnc1	.	-	.	.	.
CC(=O)c1cc(NC(=O)c2ccc(C)cc2)c(=O)oc1/C=C/N(C)C	-	44	-	.	-
Cc1cc(C(=O)COC(=O)c2cc(Cl)ccc2N)c(C)n1Cc1ccco1	106	.	-	-	-
c1cncc(-c2nnc(SCc3nc4ccccc4[nH]3)o2)c1	.	-	73	-	-
C[C@@H]1CN([C@H](C)CO)C(=O)c2cc(NS(=O)(=O)c3ccccc3)ccc2O[C@@H](C)CCCCO[C@@H]1CN(C)S(=O)(=O)c1ccc(F)cc1	.	-	.	.	.
C=C(C)C(O)COc1c2occc2c(OC)c2ccc(=O)oc12 (stereo not drawn)	-	-	55	-	-
Cc1cccc(C)c1OCc1cc(C(=O)N2CCCCCCC2)no1	-	-	-	-	-
SMILES	MITF TRPM1 HTS	esBAF inh	AHR act	Wnt bcat act	GAA850 FXN act
CC(=O)c1ccc(NC(=O)c2ccc3nc(C)sc3c2)cc1	.	48.8	-	-	-
COc1ccc(C)cc1Nc1nc(N)c2cc(OC)c(OC)cc2n1	-	-	62	.	-
C[C@H]1CCCCO[C@H](CN(C)C(=O)Nc2ccc(C(F)(F)F)cc2)[C@@H](C)CN([C@@H](C)CO)C(=O)c2cc(NC(=O)Nc3cccc4ccccc34)ccc2O1	.	-	.	.	.
C[C@@H]1CCCCO[C@@H](CN(C)C(=O)Nc2ccc3c(c2)OCO3)[C@@H](C)CN([C@H](C)CO)C(=O)c2cc(NC(=O)Nc3ccccc3)ccc2O1	.	-	.	.	.
O=C(NCCc1ccccc1)c1ccc(-c2cccnc2)c2ccoc12	.	44	.	-	-
Cc1cccc(Cc2cnc(NC(=O)c3ccc(C)o3)s2)c1	88	.	-	51	-
CC(C)(C)c1nnc(N/N=C/c2cc(Br)ccc2O)n(N)c1=O	-	.	-	33	-
Cc1ccsc1/C=N/Nc1ccc(F)cc1F	95	.	-	-	-
